Our source for the nuclei count and inhibition of aggregation values is PubChem BioAssay.

Calls of active or inactive are those of the source.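 How the source made its calls: active means visual image review flags a hit and inhibition of aggregation exceeds 20%; inconclusive means visual hit but inhibition at or below 20%; inactive means no hit on visual image review.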

The assay in a line: inhibitors of mutant huntingtin aggregation, primary screen, imaging, exon1htt(103Q)mCFP cells, high-content imaging (AID 483).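 Further: compound exposure lasted 3 days before fixation.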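 On nuclei count: percent of the per-plate median nuclei count of sample wells.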 The conditions noted are these: exon1htt(103Q)mCFP cell line, aggregate imaging, at 2 µM; inhibition of aggregation: stronger effect = higher value; nuclei count: measured here: cell count, toxicity.
For the molecule `c1ccc(-c2ccccc2OCCn2cncn2)cc1`, the nuclei count amounted to 112% and the inhibition of aggregation was 22.9% (inactive).

For the molecule `COc1ccc(NC(=O)CN(c2ccc(C)cc2)S(C)(=O)=O)c(OC)c1`, the inhibition of aggregation is -0.7% (inactive) and the nuclei count turned out to be 92.5%.

Take `O=C(OCC(=O)N1CCCC1)c1ccccc1OCc1ccccc1`: the inhibition of aggregation was -9.8% (inactive) and the nuclei count came out at 95.3%.

With `Cc1cc(NS(=O)(=O)c2ccc(NC(=O)COc3ccccc3C(C)C)cc2)no1`, the inhibition of aggregation is 17.6% (inactive) and the nuclei count came to 72.3%.

In the case of `CCN(CC)c1ccc(NC(=O)CN2CCN(CC(=O)Nc3ccccc3F)CC2)cc1`, the nuclei count is 104% and the inhibition of aggregation was 5.8% (inactive).

As for `COc1cc2[nH]c(=O)c(C(=O)NCCCN3CCCCC3)c(O)c2cc1OC`, the nuclei count stood at 98.3% and the inhibition of aggregation was 6.2% (inactive).

With `Cn1c(NC(=O)c2ccccc2NC(=O)C(C)(C)C)nc2ccccc21`, the nuclei count was 98.3% and the inhibition of aggregation was 11.9% (inactive).

Consider `O=c1[nH]c2sc3c(c2c2nncn12)CCCC3`, for which the inhibition of aggregation is 13.5% (inactive) and the nuclei count worked out at 108%.

Take `Cc1nnc(SCC(=O)NCCN2C(=O)CSC2=O)s1`: the nuclei count is 65.4% and the inhibition of aggregation is 19.8% (inactive).

As to `Cc1ccc(-c2nn(C)c(=O)c3ccccc23)cc1S(=O)(=O)NCCN1CCOCC1`, the inhibition of aggregation was 13.3% (inactive) and the nuclei count was determined as 100%.

`COc1cccc(Oc2cn[nH]c2-c2ccc(O)cc2O)c1`: the inhibition of aggregation is -13.9% (inactive) and the nuclei count amounted to 103%.

Take `COc1ccc(CCNC(=O)CCN2C(=O)C3CC=CCC3C2=O)cc1OC` (stereo not given): the inhibition of aggregation was -8.1% (inactive) and the nuclei count came to 83.4%.

Turning to `c1ccc(-c2nnc(-c3ccco3)n2-c2ccccc2)cc1`, the nuclei count came to 102% and the inhibition of aggregation is 8.4% (inactive).

For `CCCCCCC1/C(=N/O)CCC1C(=O)OC` (stereo not given), the inhibition of aggregation is 7.3% (inactive) and the nuclei count was determined as 91.2%.

As for `CCOc1ccc2[nH]c(=O)c(C(c3nnnn3Cc3ccco3)N3CCC(C)CC3)cc2c1` (stereo not given), the nuclei count stood at 97.1% and the inhibition of aggregation is 13.4% (inactive).
